Source: PubChem BioAssay AID588774 (The Scripps Research Institute Molecular Screening Center, 2011)
Active and inactive are the calls of the source.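 How the source made its calls: active means target enzyme inhibited at least 50% at a set dose, and selective over every off-target enzyme by a set factor; inactive means weaker inhibition or too little selectivity.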

Legend:
[1] = competitive ABPP of pPAFAH versus proteome hydrolases – biochemical, gel-based, FP-Rh fluorescence, complex proteome, SAR compounds, selectivity assay for pPAFAH inhibitor project, SAR follow-up (AID 588774); settings: MW 32 kDa, anti-targets inhibited, at 10 µM;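 on inhibition: 0% = DMSO-only band intensity and 100% = blank gel background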
MW 32 kDa = test: as above; settings: at 10 µM, stronger effect = higher value

SMILES	anti-target count [1]	inhibition (MW 32 kDa)
Cc1cc(N2CCN(C(=O)Oc3ccc(C4CCCC4)cc3)CC2)c2ccccc2n1	0	0% (inactive)
Cc1cc(N2CCN(C(=O)n3ncc(-c4ccc([N+](=O)[O-])cc4)n3)CC2)c2ccccc2n1	9	85% (inactive)
Cc1cc(N2CCN(C(=O)n3oc4cc(Cl)ccc4c3=O)CC2)c2ccccc2n1	3	0% (inactive)
O=C(Oc1noc2cc(Cl)ccc12)N1CCOCC1	3	30% (inactive)
Cc1cc(N2CCN(C(=O)Oc3ccc(-c4ccccc4)cc3)CC2)c2ccccc2n1	0	0% (inactive)
Cc1cc(N2CCN(C(=O)Oc3ccc(C4CCCCC4)cc3)CC2)c2ccccc2n1	0	0% (inactive)
Cc1cc(N2CCN(C(=O)Oc3ccc([N+](=O)[O-])cc3)CC2)c2ccccc2n1	2	0% (inactive)
Cc1cc(N2CCN(C(=O)Oc3ccc(C(F)(F)F)cc3)CC2)c2ccccc2n1	1	0% (inactive)
Cc1cc(N2CCN(C(=O)n3ncc(-c4ccc(OC(F)(F)F)cc4)n3)CC2)c2ccccc2n1	9	87% (inactive)
Cc1cc(N2CCN(C(=O)Oc3noc4cc(Cl)ccc34)CC2)c2ccccc2n1	4	0% (inactive)
O=C(N1CCOCC1)n1oc2cc(Cl)ccc2c1=O	6	39% (inactive)
O=C(Oc1noc2cc(Cl)ccc12)N1CCCCC1	2	0% (inactive)
Cc1cc(N2CCN(C(=O)Oc3ccc(-n4cccc4)cc3)CC2)c2ccccc2n1	0	0% (inactive)
Cc1cc(N2CCN(C(=O)Oc3ccc(-c4ccc(Br)cc4)cc3)CC2)c2ccccc2n1	0	0% (inactive)
Cc1cc(N2CCN(C(=O)n3ncc(-c4ccc(Cl)c(Cl)c4)n3)CC2)c2ccccc2n1	8	50% (inactive)
Cc1cc(N2CCN(C(=O)n3ncc(-c4ccccc4)n3)CC2)c2ccccc2n1	9	72% (inactive)
COc1ccc(-c2cnn(C(=O)N3CCN(c4cc(C)nc5ccccc45)CC3)n2)cc1	8	67% (inactive)
